Reference: PubChem BioAssay
Activity calls are given as the source filed them.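 The calls were made as follows: active = RAM network inhibition above 8.4% in each of two replicates, 3 SD over the compound average; inconclusive = above 8.4% inhibition in only one replicate; inactive = 8.4% inhibition or less in each replicate.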

Assay: RAM signaling pathway blockade in yeast – S. cerevisiae, Pdr1DBD-CYC8 efflux-inhibited sensitized strain, primary screen (AID 1298);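 also: 0% = DMSO untreated cells without growth and 100% = 10 µM 1-NA-PP1 full growth; higher means more yeast growth rescued from 5-FOA killing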
Settings: S. cerevisiae cbk1-as DSE1-URA3 strain, 5-FOA growth OD615, 2 d; at 50 µM; stronger effect = higher value
For CCOC(=O)N1CCN(C(=O)CSc2nc3c(cnn3-c3ccc(C)cc3)c(=O)[nH]2)CC1, the RAM network inhibition was 3.12% (inactive).
In the case of CCOC(=O)c1ccc2nc(NC(=O)C(C)C)sc2c1, the RAM network inhibition is reported as 0.06% (inactive).
For Cc1ccc(C2=CC(c3ccc(N(C)C)cc3)n3nnnc3N2)cc1 (centres undefined), the RAM network inhibition was -0.47% (inactive).
With Cn1c(=O)c2c(nc(CN3CCOCC3)n2CCCO)n(C)c1=O the RAM network inhibition was 6.48% (inactive).
In the case of COCCCNC(=O)Cn1cc2c(n1)CCCCC2, the RAM network inhibition is reported as 4.53% (inactive).
In the case of O=C(NCc1ccco1)c1cnccn1, the RAM network inhibition is reported as -0.25% (inactive).
For CCCCn1c(CCNC(=O)CCC)nc2ccccc21, the RAM network inhibition was -0.53% (inactive).
For COc1ccc2[nH]c(C)c(CCN3C(=O)C4C5C=CC(C5)C4C3=O)c2c1 (centres undefined), the RAM network inhibition was 4.02% (inactive).
With O=C1CCc2cc(S(=O)(=O)NC(Cc3ccccc3)C(=O)NCC3CCCO3)ccc2N1 (centres undefined) the RAM network inhibition was 1.49% (inactive).
In the case of CCOC(=O)c1c(N)sc(C(N)=O)c1C, the RAM network inhibition is reported as 0.78% (inactive).
In the case of O=C(NCCCN1CCC(Cc2ccccc2)CC1)C1CC(=O)N(C2CCCC2)C1 (centres undefined), the RAM network inhibition is reported as 2.13% (inactive).
With Cc1ccc(Cl)cc1N1CCN(C(=O)C2CCN(c3nnc(-n4cccc4)s3)CC2)CC1 the RAM network inhibition was 8.04% (inactive).
For CC(=O)c1c(C)[nH]c(C(=O)N2c3ccccc3CC2C)c1C (centres undefined), the RAM network inhibition was 3.82% (inactive).
With Cc1ccc2cc(CCNC(=O)C3CCCC3)c(=O)[nH]c2c1 the RAM network inhibition was 4.58% (inactive).
With CCCCN(C)CCNC(=O)Cn1c(=O)sc2ccccc21 the RAM network inhibition was 5.27% (inactive).
For CCOC(=O)N1CCN(c2ccc3nnnn3n2)CC1, the RAM network inhibition was 0.43% (inactive).
With CCCOc1ccc(C2c3c(oc4cc(C)c(C)cc4c3=O)C(=O)N2CCCN(C)C)cc1OCC (centres undefined) the RAM network inhibition was -0.16% (inactive).
For CCOC(=O)C1=C2N(C)c3ccccc3N2CCC1=O, the RAM network inhibition was -0.41% (inactive).
For CCNc1nc(OCCNS(=O)(=O)c2cc(C)ccc2C)nc(N(C)C)n1, the RAM network inhibition was -0.63% (inactive).
For O=C(c1cc(-c2cccc(O)c2)on1)N1CCOCC1, the RAM network inhibition was 2.22% (inactive).
With Cc1cc(C(=O)NC2CCCC2)on1 the RAM network inhibition was 1.5% (inactive).
For O=C(Nc1cccc(C(F)(F)F)c1)c1cnc2n(c1=O)CCS2, the RAM network inhibition was 5.71% (inactive).
With Cn1c(=O)c2c(nc(CN3CCCCC3)n2Cc2c(F)cccc2Cl)n(C)c1=O the RAM network inhibition was 4.38% (inactive).
For CCC(C)Sc1nnc(Cc2cc(=O)[nH]c(=O)[nH]2)n1-c1ccc(F)cc1 (centres undefined), the RAM network inhibition was -1.47% (inactive).
